High-throughput results: PubChem BioAssay, National Center for Advancing Translational Sciences (NCATS)
Sampled rows, rich in hits. Any-hit rate of the full collection: about 3.2%.
Pol III holo inh = DNA polymerase III holoenzyme inhibition. reconstituted DNA polymerase III holoenzyme replication, biochemical. 71,000 compounds, 0.25% hits. Potency, µM (series often up to 57.1 µM), without a hit: at the top dose activity change, negative = inhibition; further: potency means the concentration at half of the fitted maximal effect; on the % scale 0 is the no-effect control and ±100 the full control effect
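Reconstituted *E. coli* holoenzyme (0.35 nM Pol III, 1 nM beta, 154 nM SSB, 2 nM primase) was preincubated with compound for 15 min at RT. Synthesis on 1.4 nM ssM13Gori ran 35 min, then was stopped with PicoGreen/EDTA and read as dsDNA fluorescence.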
Caspase-1 inhib = allosteric or competitive inhibitors of human caspase-1; 75,000 compounds, 0.03% hits; Caspase-1 enzyme, Ac-WEHD-AFC fluorogenic rate; Potency, µM (top dose mostly 57.5 µM), for the others: at the top dose activity change, negative = inhibition, hits mostly inhibitors;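 further: potency means the concentration at half of the fitted maximal effect; plate controls were vehicle for no effect and no substrate for full effect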
Casp7 inh = caspase-7 (human) inhibition, allosteric or competitive; P55210; recombinant caspase-7, Ac-DEVD-AFC fluorescence rate; Potency, µM (series often up to 57.5 µM), for inactives: at the top dose activity change, negative = inhibition, usual class: inhibitors; 75,000 compounds, 0.02% hits; active means well fitted inhibition curve with a large enough effect in the main read-out, with a control signal flat, not every such curve was filed as active; inconclusive means small, poorly fitted or top-dose-only effect, or a change in a side signal; further: potency means the concentration at half of the fitted maximal effect; % of control where 0% means no effect
15-hLO inh = inhibitors of human 15-lipoxygenase (ALOX15). P16050. AID 887. purified 15hLO-1, xylenol orange hydroperoxide absorbance. 74,000 compounds, 1.4% hits. Potency, µM (doses to about 57.1 µM), inactives show at the highest dose activity change, negative = inhibition, actives largely listed as inhibitors; further: potency means the concentration at half of the fitted maximal effect; on the % scale 0 is the no-effect control and ±100 the full control effect; nearly all actives have a fitted effect of over 55% in size
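Hydroperoxide formed from arachidonic acid (50 uM) by purified human 15hLO-1 (40 nM) oxidizes ferrous iron, and the ferric-xylenol orange complex is read at 573 versus 405 nm. Compounds were preincubated 15 min; reaction ran 6 min at room temperature.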
Tau fil binding = tau filament binding; Potency, µM (highest dose often 57.1 µM), without a hit: at the top dose activity change, negative = inhibition; AID 596; recombinant tau filaments, thioflavin S fluorescence, 15 h; filaments grown with octadecylsulfate alongside compound; 71,000 compounds, 2% hits;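 further: potency means the concentration at half of the fitted maximal effect; on the % scale 0 is the no-effect control and ±100 the full control effect; actives lower thioflavin S fluorescence by blocking filaments or displacing dye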
Target sequence (P10636 whole entry, looked up): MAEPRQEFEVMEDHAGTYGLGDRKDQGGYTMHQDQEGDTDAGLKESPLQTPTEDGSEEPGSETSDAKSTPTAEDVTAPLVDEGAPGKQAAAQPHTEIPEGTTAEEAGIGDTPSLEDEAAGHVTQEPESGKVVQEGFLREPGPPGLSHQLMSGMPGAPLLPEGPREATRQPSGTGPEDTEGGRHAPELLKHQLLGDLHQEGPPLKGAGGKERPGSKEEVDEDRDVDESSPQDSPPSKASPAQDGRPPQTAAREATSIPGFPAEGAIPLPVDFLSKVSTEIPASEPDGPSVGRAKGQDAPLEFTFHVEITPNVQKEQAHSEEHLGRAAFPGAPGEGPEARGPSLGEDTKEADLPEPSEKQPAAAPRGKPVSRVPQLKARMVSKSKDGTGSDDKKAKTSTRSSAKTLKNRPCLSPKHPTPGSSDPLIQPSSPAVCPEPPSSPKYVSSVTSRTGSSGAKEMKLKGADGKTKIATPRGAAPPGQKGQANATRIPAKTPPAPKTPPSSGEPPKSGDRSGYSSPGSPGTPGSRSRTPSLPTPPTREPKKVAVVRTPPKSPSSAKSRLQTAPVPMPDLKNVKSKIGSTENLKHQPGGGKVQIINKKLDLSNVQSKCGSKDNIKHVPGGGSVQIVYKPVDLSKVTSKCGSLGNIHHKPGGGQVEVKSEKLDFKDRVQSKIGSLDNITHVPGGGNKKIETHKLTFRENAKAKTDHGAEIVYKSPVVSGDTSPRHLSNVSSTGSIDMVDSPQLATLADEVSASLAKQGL
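His-tagged recombinant human tau (exons 2, 3, 10; 1 uM final) fibrillized with 30 uM sodium octadecylsulfate, 15 h at 37 C, in pH 7.4 HEPES buffer with 10 uM thioflavine S and 5 mM DTT. Reduced ThS fluorescence (450/510 nm) marks activity.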
Tau ThS bind = tau filament binding by ThS displacement; shares compounds with Tau fil binding; recombinant tau filaments, Thioflavin S fluorescence displacement; Potency, µM; 60 compounds, 40% hits; calls by dose curve
aSyn ThS bind = compounds binding human alpha-synuclein fibrils, displacing Thioflavin S | shares compounds with Tau fil binding | recombinant alpha-synuclein fibrils, ThS fluorescence displacement | Potency, µM | 60 compounds, 40% hits; calls by dose curve
Abeta ThS displ = amyloid beta fibril binding by ThS displacement. AID 956. 60 compounds, 50% hits. Abeta1-42 fibrillization, thioflavin S fluorescence, overnight 37 C. shares compounds with Tau fil binding. Potency, µM; calls by dose curve
Numbers without * were called inactive; i = inactive; ? = inconclusive; . = not tested or not shown; [ ] = dose if it differs, or a comment. Unless noted, the call rests on the fitted dose curve; in most records, active means well fitted curve in the direction sought with a large enough effect; inconclusive means small, poorly fitted or top-dose-only effect, or another doubt; inactive means no such curve, though single readings can be large; an effect the other way counts as inactive or inconclusive.

SMILES	Pol III holo inh	Caspase-1 inhib	Casp7 inh	15-hLO inh	Tau fil binding	Tau ThS bind	aSyn ThS bind	Abeta ThS displ
O=C(C1CCCN(S(=O)(=O)c2cccc3nonc23)C1)N1CCC(Cc2ccccc2)CC1 (stereo unspecified)	0%	1%	2%	?	3.2µM*	?	i	i
CN(C)CCNS(=O)(=O)N(C)C	-5%[11.4 µM]	0%[11.5 µM]	1%[11.5 µM]	3%[11.4 µM]	0%[11.4 µM]	.	.	.
CN(C)c1ccc(C(=C2C=CC(=[N+](C)C)C=C2)c2ccc(N(C)C)cc2)cc1	40µM*	-1%	-15%	-3%	0.13µM*	0.18µM*	0.15µM*	0.15µM*
Cc1ccc(/C=N/c2sc3c(c2C#N)CCC3)s1	-2%	-4%	0%	-4%	2.5µM*	i	?	i
O=c1cnc2cncnc2n1Cc1ccccc1Cl	5%	-4%	-7%	-1%	1%	.	.	.
CO[C@H]1COC(=O)CCC[C@@H](C)[C@H](OC)COC(=O)[C@H]2CCCN2C(=O)C/C=C\[C@@H]1C	.	1%[11.5 µM]	0%[11.5 µM]	2%[11.4 µM]	.	.	.	.
Cc1ccccc1Cn1ccc(NC(=O)c2cnn3c(C(F)(F)F)cc(-c4ccco4)nc23)n1	-10%	-3%	-2%	-11%	2.5µM*	?	2.6µM*	6.7µM*
c1cc2c3c(cccc3c1)NC1(CCCCCC1)N2	-20%	-13%	-24%	-7%	2.5µM*	?	6.3µM*	2.2µM*
COC1CCC(C(=O)c2ccc3nc4c(cc3c2)CCCO4)CC1 (stereo unspecified)	.	-1%	1%	-30%	.	.	.	.
O=C(O)[C@@H]1[C@@H]2O[C@H]([C@@H](Br)[C@H]2Br)[C@H]1C(=O)O	-10%[11.4 µM]	-1%[11.5 µM]	2%[11.5 µM]	8%[11.4 µM]	11%[11.4 µM]	.	.	.
